Active and inactive are the calls of the source.
Assays:
Albumin (Bos taurus) = Albumin (Bos taurus) (UniProt P02769); test: bovine serum albumin binders on microarray, profiling panel, artefact control for SMM control protein annotation, biochemical, small-molecule microarray, Alexa647 label, 635/667 nm fluorescence (AID 1118); details: BSA-A647 binding, fluorescence 635 nm, higher = more signal;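 also: score merges 667 nm emission intensity and signal-to-noise per printed compound spot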
[1] = small-molecule microarray binders of probe aXIP, primary screen, biochemical, NeuroSMM set, 635/667 nm fluorescence (AID 1119); details: higher = more signal, called active from +8 up or from −8 down;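 also: probe is the protein aXip251-270 applied at 1 µg/mL to compound-printed slides; binding of probe to printed compounds measured as 667 nm fluorescence plus signal to noise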
[2] = small-molecule binders of probe aNOTCH3, primary screen, biochemical, small-molecule microarray, 635/667 nm fluorescence (AID 1120); details: higher = more signal;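 also: probe is a biotin-tagged antibody raised against NOTCH3 rather than NOTCH3 protein; score merges spot fluorescence near 667 nm with spot signal to noise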
[3] = small-molecule binders of probe aNOTCH2, primary screen, biochemical, small-molecule microarray, 635/667 nm fluorescence (AID 1121); details: higher = more signal;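 also: score merges feature fluorescence read at 667 nm with its signal to noise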
[4] = molecular target: Carbonic anhydrase 2 (Homo sapiens) (UniProt P00918); test: CAII small-molecule binders, profiling panel, biochemical, small-molecule microarray, Alexa647-labelled CAII (AID 1122); details: CAII-A647 binding fluorescence, higher = more signal
[5] = COS7 lysate on small-molecule microarray, probe aHis, 635 nm (AID 1123); details: COS7 cell lysate, fluorescence, higher = more signal;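 also: z-score combines 667nm fluorescence intensity with signal-to-noise per printed compound spot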
[6] = compound binding in COS7 lysate, probe aLAP1, primary screen, cell lysate, small-molecule microarray (AID 1124); details: probe aLAP1, fluorescence, higher = more signal;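 also: lysate comes from COS7 cells expressing LAP1 and is applied at 0.3 µg/mL; score merges spot fluorescence near 667 nm with signal-to-noise over triplicate slides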
Sam68 (KHDRBS1) = test: Sam68 small-molecule binders, primary screen, biochemical, small-molecule microarray, 635 nm fluorescence (AID 1125); details: small-molecule microarray binding, higher = more signal;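 also: score merges 667 nm channel intensity with signal to noise over triplicate slides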
[7] = test system: Chordin-like protein 2 (CHRDL2); test: CHRDL2 small-molecule binders, primary screen, biochemical, small-molecule microarray, 635 nm fluorescence (AID 1126); details: small-molecule microarray binding, fluorescence 635 nm; higher = more signal;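 also: printed compound slides probed with Chrdl2 protein at 4 µg/mL for 1 h at 4 C; score merges 667 nm emission intensity with signal to noise over three replicate slides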
[8] = molecular target: Concanavalin-A (Canavalia ensiformis) (UniProt P02866); test: ConA small-molecule binders, primary screen, artefact control for SMM control protein annotation, biochemical, small-molecule microarray, Alexa647 label, 635 nm (AID 1127); details: ConA-A647 binding fluorescence, higher = more signal;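 also: z combines 667 nm emission intensity with signal-to-noise across three replicate slides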
[9] = anti-His antibody binders, primary screen, artefact control for SMM control protein annotation, biochemical, small-molecule microarray, 635 nm fluorescence (AID 1128); details: anti-His Alexa647 antibody binding, higher = more signal;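 also: score merges feature fluorescence with signal-to-noise for each printed compound spot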
[10] = test system: Human papillomavirus type 1a E7 protein (residues 1-88); test: HPV1a E7 small-molecule binders, primary screen, biochemical, small-molecule microarray, residues 1-88, 635 nm (AID 1129); details: small-molecule microarray binding, fluorescence 635 nm; higher = more signal
[11] = molecular target: Focal adhesion kinase 1 (Homo sapiens) (UniProt Q05397); test: small-molecule microarray binders of FAK, primary screen, biochemical, 635/667 nm fluorescence, BSA, DTT (AID 1130); details: PTK2 binding, 635 nm fluorescence, higher = more signal;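 also: composite of spot emission at 667 nm and signal to noise over triplicate slides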
[12] = test system: Fibrinogen (Alexa647-labelled); test: fibrinogen binders on compound microarrays, profiling panel, artefact control for SMM control-protein annotation, biochemical, small-molecule microarray, 635/667 nm fluorescence (AID 1131); details: fibrinogen-A647 binding fluorescence, higher = more signal;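 also: z-score merges 667 nm fluorescence with per-spot signal-to-noise over triplicate slides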
[13] = molecular target: Follistatin (Homo sapiens) (UniProt P19883); test: follistatin binders on small-molecule microarrays, primary screen, biochemical, small-molecule microarray, 635/667 nm fluorescence (AID 1132); details: FST binding, 635 nm fluorescence, higher = more signal
[14] = molecular target: Fibroblast growth factor 2 (Homo sapiens) (UniProt P09038); test: FGF2 binders on small-molecule microarrays, primary screen, biochemical, small-molecule microarray, 635/667 nm fluorescence (AID 1133); details: small-molecule microarray binding, FGF2, fluorescence 635/667; higher = more signal
[15] = mitochondrial membrane potential change in A549 cells, profiling panel, cell-based, JC-1 fluorescence, basal, 24 h, 100 nL (AID 1138); details: higher = more signal;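 also: A549 lung adenocarcinoma cells under basal conditions with no added stimulus; test concentration not given here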
Lefty1 = Lefty1 binders on small-molecule microarrays, primary screen, biochemical, small-molecule microarray, 635/667 nm fluorescence (AID 1139); details: small-molecule microarray binding, fluorescence 635/667; higher = more signal
[16] = test system: wheat germ agglutinin (Triticum aestivum), Alexa647-labelled; test: wheat germ agglutinin binders on compound microarrays, profiling panel, artefact control for SMM control-protein annotation, biochemical, small-molecule microarray, 635/667 nm fluorescence (AID 1140); details: WGA-A647 binding, 635 nm fluorescence, higher = more signal;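 also: score merges 667 nm feature emission with signal to noise over triplicate slides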
[17] = molecular target: Luciferin 4-monooxygenase (Photinus pyralis) (UniProt P08659); test: firefly luciferase enzyme inhibitors, primary screen, biochemical, luminescence, purified enzyme, 2006 set (AID 1141); details: SteadyGlo luminescence, 30 min, higher = more signal, called active from +8 up or from −8 down;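 also: cell-free assay with purified firefly luciferase at 100 ng per well in PBS; test concentration not given here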
Sequence of Luciferin 4-monooxygenase (Photinus pyralis) (P08659 whole entry, looked up): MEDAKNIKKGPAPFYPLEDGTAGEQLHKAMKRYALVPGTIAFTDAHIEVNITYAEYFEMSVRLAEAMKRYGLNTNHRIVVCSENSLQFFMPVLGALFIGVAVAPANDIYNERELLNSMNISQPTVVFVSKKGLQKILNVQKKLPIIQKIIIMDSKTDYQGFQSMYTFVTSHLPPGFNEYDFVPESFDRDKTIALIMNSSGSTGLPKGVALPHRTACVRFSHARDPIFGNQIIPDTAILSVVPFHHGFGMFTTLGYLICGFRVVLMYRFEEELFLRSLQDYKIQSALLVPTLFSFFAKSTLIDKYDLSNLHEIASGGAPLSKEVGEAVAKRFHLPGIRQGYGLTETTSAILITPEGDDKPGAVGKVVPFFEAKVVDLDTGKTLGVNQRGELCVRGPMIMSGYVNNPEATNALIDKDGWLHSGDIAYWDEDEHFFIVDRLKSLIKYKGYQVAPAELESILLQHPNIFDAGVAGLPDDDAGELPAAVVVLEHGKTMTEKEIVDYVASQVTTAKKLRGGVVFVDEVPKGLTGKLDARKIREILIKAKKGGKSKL

Sequence of Fibroblast growth factor 2 (Homo sapiens) (P09038 whole entry, looked up): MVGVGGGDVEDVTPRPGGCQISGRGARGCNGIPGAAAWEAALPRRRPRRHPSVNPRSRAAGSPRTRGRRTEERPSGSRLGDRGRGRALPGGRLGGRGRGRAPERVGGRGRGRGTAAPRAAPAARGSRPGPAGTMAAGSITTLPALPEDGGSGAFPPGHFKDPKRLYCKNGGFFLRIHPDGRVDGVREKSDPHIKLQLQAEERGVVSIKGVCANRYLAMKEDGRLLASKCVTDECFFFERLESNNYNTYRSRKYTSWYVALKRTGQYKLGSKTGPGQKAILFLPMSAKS
Sequence of Concanavalin-A (Canavalia ensiformis) (P02866 whole entry, looked up): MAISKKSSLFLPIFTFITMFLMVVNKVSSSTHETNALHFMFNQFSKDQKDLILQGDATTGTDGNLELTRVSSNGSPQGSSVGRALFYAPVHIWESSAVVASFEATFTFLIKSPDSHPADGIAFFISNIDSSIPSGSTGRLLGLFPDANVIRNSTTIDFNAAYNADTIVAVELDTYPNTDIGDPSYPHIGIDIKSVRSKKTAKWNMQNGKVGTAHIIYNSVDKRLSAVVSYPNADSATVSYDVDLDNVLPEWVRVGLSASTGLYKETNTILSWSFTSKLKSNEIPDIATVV
Sequence of Focal adhesion kinase 1 (Homo sapiens) (Q05397 whole entry, looked up): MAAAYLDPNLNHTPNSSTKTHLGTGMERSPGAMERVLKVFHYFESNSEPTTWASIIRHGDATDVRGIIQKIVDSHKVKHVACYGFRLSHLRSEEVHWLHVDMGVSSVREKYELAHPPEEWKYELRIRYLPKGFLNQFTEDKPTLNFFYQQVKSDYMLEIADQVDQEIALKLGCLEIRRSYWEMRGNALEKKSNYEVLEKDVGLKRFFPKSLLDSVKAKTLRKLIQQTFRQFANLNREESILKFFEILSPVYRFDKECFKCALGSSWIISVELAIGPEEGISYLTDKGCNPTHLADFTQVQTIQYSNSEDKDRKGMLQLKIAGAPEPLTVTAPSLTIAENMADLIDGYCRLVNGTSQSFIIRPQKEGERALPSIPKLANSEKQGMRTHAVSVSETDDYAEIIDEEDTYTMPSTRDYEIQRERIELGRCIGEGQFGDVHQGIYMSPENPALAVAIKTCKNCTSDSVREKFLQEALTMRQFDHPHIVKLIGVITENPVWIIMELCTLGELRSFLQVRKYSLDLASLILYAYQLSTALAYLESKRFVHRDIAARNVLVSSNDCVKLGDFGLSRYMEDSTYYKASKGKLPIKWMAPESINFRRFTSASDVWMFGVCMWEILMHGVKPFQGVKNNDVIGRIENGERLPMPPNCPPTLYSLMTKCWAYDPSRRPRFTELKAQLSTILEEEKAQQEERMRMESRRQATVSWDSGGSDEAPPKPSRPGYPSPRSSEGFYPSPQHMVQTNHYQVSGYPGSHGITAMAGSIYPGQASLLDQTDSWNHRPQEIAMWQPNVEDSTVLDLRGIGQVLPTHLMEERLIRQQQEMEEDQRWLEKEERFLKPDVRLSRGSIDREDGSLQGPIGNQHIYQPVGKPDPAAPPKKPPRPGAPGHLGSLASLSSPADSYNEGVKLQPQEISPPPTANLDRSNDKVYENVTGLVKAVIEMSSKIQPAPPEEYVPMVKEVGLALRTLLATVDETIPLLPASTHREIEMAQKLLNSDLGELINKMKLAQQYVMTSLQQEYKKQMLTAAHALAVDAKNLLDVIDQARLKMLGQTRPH
Sequence of Follistatin (Homo sapiens) (P19883 whole entry, looked up): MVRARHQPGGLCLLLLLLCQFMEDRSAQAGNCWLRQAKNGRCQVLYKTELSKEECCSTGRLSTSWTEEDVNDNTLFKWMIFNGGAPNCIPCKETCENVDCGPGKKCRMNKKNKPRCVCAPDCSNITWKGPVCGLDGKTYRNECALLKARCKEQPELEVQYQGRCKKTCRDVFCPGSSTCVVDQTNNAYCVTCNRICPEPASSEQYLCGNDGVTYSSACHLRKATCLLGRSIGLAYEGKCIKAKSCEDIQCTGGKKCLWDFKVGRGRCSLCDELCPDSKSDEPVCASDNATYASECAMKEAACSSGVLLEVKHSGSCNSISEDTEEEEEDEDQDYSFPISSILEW
Sequence of Albumin (Bos taurus) (P02769 whole entry, looked up): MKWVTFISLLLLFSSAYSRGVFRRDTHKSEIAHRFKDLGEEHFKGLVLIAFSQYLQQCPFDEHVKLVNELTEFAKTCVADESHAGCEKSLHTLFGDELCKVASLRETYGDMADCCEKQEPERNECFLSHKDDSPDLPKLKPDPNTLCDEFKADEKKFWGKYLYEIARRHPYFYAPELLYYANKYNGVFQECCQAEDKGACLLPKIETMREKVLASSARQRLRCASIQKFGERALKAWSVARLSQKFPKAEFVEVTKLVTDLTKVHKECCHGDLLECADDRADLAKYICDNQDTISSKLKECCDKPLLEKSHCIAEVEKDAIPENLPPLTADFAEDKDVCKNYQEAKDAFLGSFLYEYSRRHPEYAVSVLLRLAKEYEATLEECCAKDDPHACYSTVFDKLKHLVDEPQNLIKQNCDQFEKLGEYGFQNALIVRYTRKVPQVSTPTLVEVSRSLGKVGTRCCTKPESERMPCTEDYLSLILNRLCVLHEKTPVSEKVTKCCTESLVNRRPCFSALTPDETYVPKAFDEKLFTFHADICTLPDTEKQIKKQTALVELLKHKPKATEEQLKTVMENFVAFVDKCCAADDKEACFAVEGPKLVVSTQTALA

Structure (SMILES) | composite z-score (Albumin (Bos taurus)) | composite Z-score [1] | composite z-score [2] | composite z-score [3] | composite z-score [4] | composite z-score [5] | composite z-score [6] | composite z-score (Sam68 (KHDRBS1)) | composite z-score [7] | composite z-score [8] | composite z-score [9] | composite z-score [10] | composite z-score [11] | composite z-score [12] | composite z-score [13] | composite z-score [14] | z-score [15] | composite z-score (Lefty1) | composite z-score [16] | z-score [17]
Cc1cc(C)c(C(O)C2C=CC3C(=O)N(c4ccccc4)C(=O)C3N2Nc2ccc(C#N)cc2)c(C)c1 (stereo not given) | 1.07 | 0.902 (inactive) | 0.0649 | 0.115 | 0.743 | 3.02 | 0.629 | 1.35 | -0.183 | 1.19 | 1.21 | 1.23 | 0.388 | 0.912 | 0.509 | 0.312 | -0.613 | 0.302 | 1.03 | -0.75 (inactive)
[N-]=[N+]=NCc1ccccc1C[C@@]1(C(=O)NCC(O)CO)N=C(c2ccc(OCCCO)cc2)O[C@@H]1c1ccccc1CN=[N+]=[N-] (stereo not given in full) | 1.01 | -0.082 (inactive) | 0.319 | -0.0335 | 0.546 | 3.29 | -0.0011 | 1.29 | -0.257 | 1.1 | -0.0645 | 1.23 | 0.919 | 0.971 | 1.28 | 1.6 | 0.16 | -0.83 | 0.91 | 0.782 (inactive)
CCOC(=O)C1=CC[C@@H](c2ccccc2Cl)N(S(=O)(=O)c2ccc(C)cc2)C1 | 0.963 | 0.817 (inactive) | 0.0738 | 0.145 | 0.563 | 2.04 | 0.837 | 1.06 | -1.04 | 1.04 | 1.15 | 1.18 | 1.29 | 0.838 | 0.37 | 0.163 | 2.73 | -0.612 | 0.91 | 0.614 (inactive)
CCOC(=O)C1=CCC(C(C)(C)C)N(S(=O)(=O)c2ccc(C)cc2)C1 (stereo not given) | 0.815 | -0.427 (inactive) | 0.34 | -0.0196 | 0.623 | 2.45 | 0.368 | 1.32 | 0.825 | 1.1 | 0.992 | 1.26 | 0.225 | 1.01 | 1.29 | 1.39 | 0.363 | 1 | 0.722 | 0.916 (inactive)
CC(C)OC(=O)CC(=O)CC(O)c1ccc(C#N)cc1 (stereo not given) | -0.181 | 0.0371 (inactive) | -0.0377 | 0.174 | 0.0258 | 0.657 | 0.649 | 0.438 | -1.19 | -0.6 | 0.548 | 1.14 | 0.762 | 1.04 | -0.337 | -0.581 | 0.409 | -0.783 | 0.731 | 0.902 (inactive)
CC(C)C(=C=CC[C@H](O)c1ccccc1OCCO)C[C@H](O)c1ccccn1 | 0.161 | 0.41 (inactive) | 0.395 | -0.0488 | 0.632 | 0.559 | 1.61 | 0.861 | -0.161 | -0.0625 | 1.93 | 0.958 | 0.344 | 0.207 | 0.476 | 0.857 | 0.453 | 0.649 | 1.33 | -0.88 (inactive)
C=CC[C@]1(C(=O)N2CCOCC2)N=C(c2ccc(OCCCO)cc2)O[C@H]1c1ccccc1 | 0.758 | -0.128 (inactive) | 0.0225 | -0.0906 | 0.785 | 3.15 | 0.446 | 0.618 | -0.0547 | 1.09 | 1.69 | 1.22 | 0.602 | 0.866 | 0.401 | 0.12 | 0.409 | -0.781 | 1.28 | 1.25 (inactive)
C=CCC(OC(C)=O)[C@@H]1[C@@H](N(Cc2cc3ccccc3o2)C(=O)c2ccc(C)cc2)c2cc(OCCCO)ccc2N1C(=O)c1ccc2ccccc2c1 (stereo not given in full) | 0.767 | 0.698 (inactive) | 0.0259 | -0.101 | 0.0486 | 0.605 | -0.069 | -0.0437 | 0.157 | -0.309 | 0.192 | -0.409 | 0.281 | 0.257 | 0.503 | 0.286 | 1.24 | 0.217 | 0.32 | -1.76 (inactive)
COc1ccc([Si](C)(C)[C@H]2[C@H](CC(=O)N(CCO)Cc3ccccc3)O[C@@]3(C(=O)N(Cc4cccc(N5CCC5=O)c4)c4ccccc43)[C@@H]2C)cc1 | 0.378 | 4.59 (inactive) | -0.0802 | -0.154 | 0.454 | 1.12 | 0.782 | 1.01 | 1.1 | 1.11 | 2.18 | 1.03 | 0.222 | 0.279 | 1.12 | 1.68 | -0.166 | 1.33 | 0.767 | 0.272 (inactive)
CCOC(=O)C[C@H]1[C@H](OC(=O)c2ccccc2-c2ccccc2)[C@@H](NC(=O)Cc2ccc(OC)cc2)c2cc(OCCCO)ccc2N1C(=O)c1ccccc1 | 0.176 | 0.0843 (inactive) | -0.113 | -0.155 | -0.0951 | 0.157 | -0.0152 | -0.0445 | 0.0492 | -0.393 | -0.269 | -0.371 | 0.145 | -0.449 | 0.23 | -0.443 | 0.362 | 0.189 | -0.0397 | 0.474 (inactive)
